E coli growth-1 – inhibitors of Escherichia coli growth; OD600, 23 h; hits give low values; OD600 absorbance (concentration not given with the values); 0.21% of 330,000 active; AID 1053175;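 active means OD600 absorbance below the run mean of sample wells minus 3.6 SD, in any replicate, cut at about 0.56 in these data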
AddAB inh – less growth of phage-infected E. coli with AddAB; E. coli expressing H. pylori AddAB, absorbance growth; 0.29% of 330,000 active; inhibition, % at 11.9 µM; AID 435030; in the data active means inhibition above about 12%
Tat export inh – blocks Tat-dependent protein export in E. coli; 0.036% of 340,000 active; E. coli MC4100 TorA-mCherry Tat export, fluorescence; inhibition, % at 10 µM; AID 488895;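 active means mean replicate inhibition at least 50% and at least half of replicates individually reaching 50%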;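 further: exported cargo escapes ClpAP degradation while cytoplasmic cargo is degraded and loses fluorescence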
phage Ecoli inh – E. coli growth loss with phage present. inhibition, % at 11.9 µM. growth absorbance. 0.26% of 360,000 active; in the data active means inhibition above about 11%
E coli growth-2 – counter-screen for AddAB inhibitors: E. coli growth inhibition | E. coli V3065 growth, OD600 absorbance, 18 h | inhibition, % at 11.9 µM | 0.27% of 330,000 active | AID 449728;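 active means inhibition above the campaign's mean inhibition across all tested compounds plus 3 SD, cut at about 9.9% in these data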;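 further: uninfected addAB+ strain grown without phage in ampicillin broth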
RecBCD conf – growth loss of phage-infected V66 E. coli, RecBCD confirmation screen; inhibition, % at 11.9 µM; E. coli V66 + T4 2- phage, growth OD; shares compounds with phage Ecoli inh; 45% of 890 active; AID 651982;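 active means mean inhibition over triplicates exceeding the hit threshold derived in the original primary screen, cut at about 11% in these data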
Ecoli viability – counter-screen for RecBCD inhibitors: inhibitors of bacterial viability; inhibition, % at 11.9 µM; shares compounds with phage Ecoli inh; E. coli viability, absorbance (OD) growth; 29% of 890 active; in the data active means inhibition above about 20%;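 further: E. coli strain V66 grown with compound alone and no phage infection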
AddAB phage OD – growth loss of phage-infected AddAB E. coli, RecBCD counter-screen; shares compounds with phage Ecoli inh; E. coli expressing H. pylori AddAB + T4 phage, OD growth; gene 2 mutant T4, recBCD-deleted host; inhibition, % at 11.9 µM; 45% of 890 active; AID 651984;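 active means mean inhibition above the solvent-only control wells' mean plus 3 SD, cut at about 22% in these data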;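 further: higher means less bacterial growth from phage killing when AddAB is blocked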
Hits are given with their value; n = inactive; x = no result shown. In the library only some 0.51% were active in any assay of this set; here they are far more common.

SMILES	E coli growth-1	AddAB inh	Tat export inh	phage Ecoli inh	E coli growth-2	RecBCD conf	Ecoli viability	AddAB phage OD
O=C(NN=Cc1cc([N+](=O)[O-])ccc1O)c1cccc2cc[nH]c12	n	x	x	x	x	x	x	x
Cc1cc(N/N=C/c2ccc(N(C)C)cc2)c2ccccc2n1	x	n	n	12	n	n	n	n
O=Cc1cccnc1SCc1ccccc1	n	n	n	99	n	n	n	n
O=C(/C=C/c1ccc(F)cc1)NC(=S)NNC(=O)c1cnccn1	n	n	n	n	n	x	x	x
FC(F)(F)c1ccc(NC(=S)NCc2ccccc2)cc1	n	n	n	11.3	n	n	n	n
CC(C)CCNC(=S)Nc1ccc([N+](=O)[O-])cc1	n	n	n	n	n	x	x	x
Nc1nc(=O)n(C2OC(CO)C(O)C2O)cc1F (stereo not given)	x	x	x	21	x	26	21	53
Cn1cc(S(=O)(=O)N2CCC(C(N)=O)CC2)c(=O)n(C)c1=O	n	n	n	94	n	n	n	n
COc1ccc(OC)c(C(=O)Cn2nnc(-c3ccc(N4CCOCC4)cc3)n2)c1	n	n	n	12	n	n	n	n
COc1cc2c(cc1OC)CN(C(=S)Nc1ccccc1)CC2	n	n	n	n	n	x	x	x
